Each structure is given as a SMILES string. The campaign covered roughly 63,000 compounds. About 1,100 (1.7%) were called active. No stated cut-off is given here; in the data, active means cytotoxicity above about 50%; inactive means the rest. Only a selection was taken, and actives are over-represented in it overall. Entries with a potency or affinity are not part of this list.

The values below come from PubChem BioAssay AID430 (Sanford-Burnham Center for Chemical Genomics, 2006).

This test in a line: HPDE-C7 pancreatic duct cell viability loss – fluorescence, HTS (AID 430).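 Further: cells exposed to compound for 48 hours before viability readout; 0% = vehicle and 100% = reference cytotoxic drug.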 The conditions noted are these: HPDE-C7 pancreatic duct cells viability, at 10 µM, active compounds read high.
In the case of `Cc1occc1C(=O)Nc1cccc(C(=O)NCc2ccccc2)c1`, the cytotoxicity was -18% (inactive). Take `CC1=C(C(=O)OCc2ccccc2)C(c2ccc(C)o2)C2=C(CCCC2=O)N1` (configuration not stated): the cytotoxicity was 54.4% (active). `CC(=O)C1=C(C)NC(SCC(=O)c2ccc(F)cc2)=C(C#N)C1c1ccco1` (configuration not stated): the cytotoxicity was 79.8% (active). The value for `CCC1Oc2ccccc2N(CC(=O)NCCC2=CCCCC2)C1=O` (configuration not stated) was 0.8% (inactive). For `O=S(=O)(NCCOc1ccc(F)cc1)c1ccc2c(c1)OCCO2`, the cytotoxicity was -5.3% (inactive). As for `O=C(Nc1cccnc1)c1cc2nc(C3CC3)cc(C(F)(F)F)n2n1`, the cytotoxicity is -15.8% (inactive). On to `NC1=NC2(CCC(c3ccccc3)CC2)n2c(nc3ccccc32)N1` (configuration not stated), for which the cytotoxicity was 77.1% (active). Regarding `C=CCc1cc(C)ccc1OCC(O)CN1CCN(c2ccccc2)CC1` (configuration not stated), the cytotoxicity is 22.9% (inactive). Consider `CCCCN(C)S(=O)(=O)c1ccc(C(=O)Nc2nnc(-c3cccs3)o2)cc1`, for which the cytotoxicity was 59.9% (active). In the case of `N#CC1=C(N)Oc2nc(-c3ccccc3)[nH]c2C1c1cccnc1` (configuration not stated), the cytotoxicity was 3.4% (inactive).

Regarding `O=C(Nc1cccc(Cl)c1N1CCCC1)c1ccc(Br)o1`, the cytotoxicity is 75% (active). The same measure for `CCN1CCN(C(c2cccs2)C(C)NC(=O)c2ccccc2)CC1` (configuration not stated): 2.9% (inactive); for `Cc1cc(Nc2nc3c(c(=O)n(C)c(=O)n3C)n2C)n(-c2ccccc2)n1`: -9% (inactive); for `CCC(C)SCc1nc2ccccc2[nH]1` (configuration not stated): -5.4% (inactive). As to `O=S(=O)(c1ccc2ccccc2c1)N(CC(O)CN1CCOCC1)c1ccccc1` (configuration not stated), the cytotoxicity was -8% (inactive). For `Cc1sc2ncn3ncnc3c2c1C`, the cytotoxicity is 4.8% (inactive). The value for `CCc1[nH]nc2c1C(c1ccc(Br)s1)C(C#N)=C(N)O2` (configuration not stated) was -2.9% (inactive); that for `CCCCCC(=O)Nc1ccc(Cl)cn1` was -14.3% (inactive). As for `CCc1ccc(-c2nc(CN3CCC(C(=O)NCCN(CC)c4ccccc4)CC3)c(C)o2)cc1`, the cytotoxicity was 47.3% (inactive). As for `O=C1c2ccccc2C(O)N1Cc1ccco1` (configuration not stated), the cytotoxicity is -6.1% (inactive). With `O=c1cc(CN2CCN(c3ccc(F)cc3)CC2)nc2sccn12`, the cytotoxicity is -3.4% (inactive).

For the compound `CCOC(=O)Cn1c(=O)n(Cc2ccco2)c(=O)c2ccc(C(=O)NCCc3ccccc3)cc21`, the cytotoxicity was 7.2% (inactive). As for `N#Cc1cn(Cc2ccccc2)c2ccccc12`, the cytotoxicity is 6.7% (inactive). Turning to `Cn1c(N)c(C(=O)COC(=O)c2ccc3c(c2)OCCO3)c(=O)n(C)c1=O`, the cytotoxicity was -1.5% (inactive). `CN(c1ccc(O)cc1)c1nc(-c2ccccc2)cs1`: the cytotoxicity was 8% (inactive).

As for `CCCn1c(N)c(N(C)C)c(=O)n(CC(=O)Nc2ccc(OC(F)(F)F)cc2)c1=O`, the cytotoxicity was -2.7% (inactive).

Consider `COc1ccc(CN2CCC(=O)NC2=O)cc1`, for which the cytotoxicity is 6.7% (inactive).
